Data taken from the supplement of paper PMC10849652.
Of roughly 7,900 targets only a part is listed; those with a hit were picked by preference. About 0.6% of all pairs of compound and target were hits. Unmarked numbers belong to inactive results.

How the values were obtained:
Test in all cases: log2 fold change, soluble protein after heating vs DMSO (PISA); higher = thermal stabilisation; K562 cells, 10 uM, 30 min; active = over 0.2 and 3.5 SD of the protein, either way, in both replicates (recomputed)
saracatinib = compound: CN1CCN(CCOc2cc(OC3CCOCC3)c3c(Nc4c(Cl)ccc5c4OCO5)ncnc3c2)CC1 [saracatinib]
Procedure, shortened: (§1)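 K562 cells at 2×10^6 cells/mL were treated for 30 min with 10 μM compound, and aliquots were heated for 3 min over 48°C-58°C before pooling. Extraction used PBS with 0.5% NP-40 at 4°C, and soluble protein was the supernatant after 21,000xg for 90 min, measured by TMTpro 16plex LC-MS/MS with channel sums equalised. Thermal stability values, relative to control samples and from duplicates, are log2 fold changes.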

sotrastaurin = compound: CN1CCN(c2nc(C3=C(c4c[nH]c5ccccc45)C(=O)NC3=O)c3ccccc3n2)CC1 [sotrastaurin]
Procedure, shortened: as §1

alvocidib = compound: CN1CC[C@H](c2c(O)cc(O)c3c(=O)cc(-c4ccccc4Cl)oc23)[C@H](O)C1 [alvocidib]
Procedure, shortened: as §1

Tubastatin A = compound: CN1CCc2c(c3ccccc3n2Cc2ccc(C(=O)NO)cc2)C1 [Tubastatin A]
Procedure, shortened: as §1

[1] = compound: CNC(=O)C1=CC=CC=C1NC2=NC(=NC=C2Cl)NC3=C(C=C(C=C3)N4CCOCC4)OC
Procedure, shortened: as §1

defactinib = compound: CNC(=O)c1ccc(Nc2ncc(C(F)(F)F)c(NCc3nccnc3N(C)S(C)(=O)=O)n2)cc1 [defactinib]
Procedure, shortened: as §1

rucaparib = compound: CNCc1ccc(-c2[nH]c3cc(F)cc4c3c2CCNC4=O)cc1 [rucaparib]
Procedure, shortened: as §1

[2] = compound: CNc1nc(-c2ccc3c(N)n[nH]c3c2)cc(N2C[C@@H](C(=O)NC3CCCCC3)CC[C@H]2C)n1
Procedure, shortened: as §1

encorafenib = compound: COC(=O)N[C@@H](C)CNc1nccc(-c2cn(C(C)C)nc2-c2cc(Cl)cc(NS(C)(=O)=O)c2F)n1 [encorafenib]
Procedure, shortened: as §1

[3] = compound: COC(=O)[C@H](CCSC)NC(=O)C1=C(C=C(C=C1)NC[C@H](CS)N)C2=CC=CC=C2
Procedure, shortened: as §1

[4] = compound: COC1=CC=C(C=C1)CN2C=CC3=C2C=C(C=C3)C(=O)NO
Procedure, shortened: as §1

filanesib = compound: CON(C)C(=O)N1N=C(c2cc(F)ccc2F)S[C@@]1(CCCN)c1ccccc1 [filanesib]
Procedure, shortened: as §1

zotarolimus = compound: CO[C@H]1C[C@@H]2CC[C@@H](C)[C@@](O)(O2)C(=O)C(=O)N2CCCC[C@H]2C(=O)O[C@H]([C@H](C)C[C@@H]2CC[C@H](n3cnnn3)[C@H](OC)C2)CC(=O)[C@H](C)/C=C(\C)[C@@H](O)[C@@H](OC)C(=O)[C@H](C)C[C@H](C)/C=C/C=C/C=C/1C [zotarolimus]
Procedure, shortened: as §1

idasanutlin = compound: COc1cc(C(=O)O)ccc1NC(=O)[C@@H]1N[C@@H](CC(C)(C)C)[C@](C#N)(c2ccc(Cl)cc2F)[C@H]1c1cccc(Cl)c1F [idasanutlin]
Procedure, shortened: as §1

alisertib = compound: COc1cc(Nc2ncc3c(n2)-c2ccc(Cl)cc2C(c2c(F)cccc2OC)=NC3)ccc1C(=O)O [alisertib]
Procedure, shortened: as §1

[5] = compound: COc1cc2nc(-c3cc(F)ccc3O)nc(N[C@@H]3CNC[C@H]3C(C)(C)O)c2cc1OC
Procedure, shortened: as §1

gefitinib = compound: COc1cc2ncnc(Nc3ccc(F)c(Cl)c3)c2cc1OCCCN1CCOCC1 [gefitinib]
Procedure, shortened: as §1

[6] = compound: COc1cccc2cc(-c3nc([C@H]4CC[C@H](C(=O)O)CC4)n4ncnc(N)c34)[nH]c12
Procedure, shortened: as §1

lapatinib = compound: CS(=O)(=O)CCNCc1ccc(-c2ccc3ncnc(Nc4ccc(OCc5cccc(F)c5)c(Cl)c4)c3c2)o1 [lapatinib]
Procedure, shortened: as §1

pictilisib = compound: CS(=O)(=O)N1CCN(Cc2cc3nc(-c4cccc5[nH]ncc45)nc(N4CCOCC4)c3s2)CC1 [pictilisib]
Procedure, shortened: as §1

Sequence of UniProt Q9BXP2 (Q9BXP2 whole entry, looked up): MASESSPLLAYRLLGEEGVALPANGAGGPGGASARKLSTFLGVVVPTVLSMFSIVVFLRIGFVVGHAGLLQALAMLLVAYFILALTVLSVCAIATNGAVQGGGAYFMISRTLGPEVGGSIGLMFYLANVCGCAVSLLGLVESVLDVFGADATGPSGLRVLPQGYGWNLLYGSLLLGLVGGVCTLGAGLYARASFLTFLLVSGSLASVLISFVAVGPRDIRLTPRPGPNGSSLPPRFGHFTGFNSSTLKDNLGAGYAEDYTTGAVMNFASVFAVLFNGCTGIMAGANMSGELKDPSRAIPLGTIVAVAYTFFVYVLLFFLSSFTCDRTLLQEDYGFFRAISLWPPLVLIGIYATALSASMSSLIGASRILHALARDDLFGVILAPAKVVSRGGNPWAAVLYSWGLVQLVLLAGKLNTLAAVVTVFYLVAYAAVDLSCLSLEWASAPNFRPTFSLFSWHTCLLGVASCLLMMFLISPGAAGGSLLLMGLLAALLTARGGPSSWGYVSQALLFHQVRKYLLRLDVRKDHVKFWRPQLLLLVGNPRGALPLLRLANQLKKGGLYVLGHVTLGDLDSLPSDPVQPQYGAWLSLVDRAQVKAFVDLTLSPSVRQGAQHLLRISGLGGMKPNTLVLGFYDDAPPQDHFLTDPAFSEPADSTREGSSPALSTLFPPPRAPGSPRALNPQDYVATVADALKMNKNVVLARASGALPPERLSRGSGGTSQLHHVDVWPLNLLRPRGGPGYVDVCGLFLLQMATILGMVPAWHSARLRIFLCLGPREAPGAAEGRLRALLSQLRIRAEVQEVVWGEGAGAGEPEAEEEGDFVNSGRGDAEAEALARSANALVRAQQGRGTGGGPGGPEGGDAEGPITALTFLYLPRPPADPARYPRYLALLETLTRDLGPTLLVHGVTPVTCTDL
Sequence of UniProt Q13796 (Q13796 whole entry, looked up): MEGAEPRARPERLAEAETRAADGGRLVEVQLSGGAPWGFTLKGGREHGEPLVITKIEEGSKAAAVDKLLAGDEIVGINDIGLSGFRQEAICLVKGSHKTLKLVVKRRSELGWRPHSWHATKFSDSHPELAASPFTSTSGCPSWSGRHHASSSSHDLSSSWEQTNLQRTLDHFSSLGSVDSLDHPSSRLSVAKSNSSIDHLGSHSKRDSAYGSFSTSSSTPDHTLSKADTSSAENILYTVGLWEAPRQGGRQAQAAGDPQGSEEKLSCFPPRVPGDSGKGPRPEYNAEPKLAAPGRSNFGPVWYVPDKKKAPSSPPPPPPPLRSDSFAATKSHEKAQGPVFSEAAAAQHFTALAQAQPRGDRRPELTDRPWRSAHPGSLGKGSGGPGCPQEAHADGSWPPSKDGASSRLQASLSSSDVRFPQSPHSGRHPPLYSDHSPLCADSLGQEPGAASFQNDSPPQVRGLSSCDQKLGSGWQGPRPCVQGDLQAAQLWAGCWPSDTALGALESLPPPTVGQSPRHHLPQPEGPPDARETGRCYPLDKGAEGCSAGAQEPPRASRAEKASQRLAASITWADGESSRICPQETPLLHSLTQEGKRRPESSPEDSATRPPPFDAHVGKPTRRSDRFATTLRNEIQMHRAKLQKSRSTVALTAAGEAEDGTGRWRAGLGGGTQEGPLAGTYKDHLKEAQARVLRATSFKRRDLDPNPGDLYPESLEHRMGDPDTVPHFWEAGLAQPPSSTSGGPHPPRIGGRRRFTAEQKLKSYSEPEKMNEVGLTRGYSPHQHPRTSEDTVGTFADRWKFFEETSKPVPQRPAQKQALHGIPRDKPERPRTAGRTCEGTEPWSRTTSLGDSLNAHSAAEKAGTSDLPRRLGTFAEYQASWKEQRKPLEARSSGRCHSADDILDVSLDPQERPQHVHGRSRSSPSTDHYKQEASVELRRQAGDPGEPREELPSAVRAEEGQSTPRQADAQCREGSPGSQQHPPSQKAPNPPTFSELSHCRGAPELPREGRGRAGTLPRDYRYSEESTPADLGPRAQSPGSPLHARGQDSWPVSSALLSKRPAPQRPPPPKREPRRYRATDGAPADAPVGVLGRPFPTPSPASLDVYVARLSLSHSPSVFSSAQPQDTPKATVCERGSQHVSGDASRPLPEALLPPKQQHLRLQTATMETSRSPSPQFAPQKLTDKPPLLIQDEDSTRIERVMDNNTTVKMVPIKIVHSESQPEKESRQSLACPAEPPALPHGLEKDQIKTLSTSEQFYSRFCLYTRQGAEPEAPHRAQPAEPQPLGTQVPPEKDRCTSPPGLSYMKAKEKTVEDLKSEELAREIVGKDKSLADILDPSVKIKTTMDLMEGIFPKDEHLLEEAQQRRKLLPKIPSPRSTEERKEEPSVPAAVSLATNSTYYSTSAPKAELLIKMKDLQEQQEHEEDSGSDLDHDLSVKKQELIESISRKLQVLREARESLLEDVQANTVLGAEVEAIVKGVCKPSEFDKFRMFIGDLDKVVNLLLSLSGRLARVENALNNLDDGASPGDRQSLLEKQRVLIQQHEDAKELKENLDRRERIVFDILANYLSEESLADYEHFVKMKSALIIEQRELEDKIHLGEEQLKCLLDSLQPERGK
Sequence of UniProt Q8NBN7 (Q8NBN7 whole entry, looked up): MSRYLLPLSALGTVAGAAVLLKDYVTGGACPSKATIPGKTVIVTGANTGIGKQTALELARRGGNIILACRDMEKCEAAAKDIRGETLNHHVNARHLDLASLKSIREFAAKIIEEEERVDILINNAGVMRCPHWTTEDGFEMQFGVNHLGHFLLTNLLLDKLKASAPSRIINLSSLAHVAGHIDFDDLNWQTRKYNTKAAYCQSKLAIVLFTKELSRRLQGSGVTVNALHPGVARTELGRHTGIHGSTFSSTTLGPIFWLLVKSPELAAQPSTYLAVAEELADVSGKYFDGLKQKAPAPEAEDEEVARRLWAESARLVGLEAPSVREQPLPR
Sequence of UniProt Q8N5L8 (Q8N5L8 whole entry, looked up): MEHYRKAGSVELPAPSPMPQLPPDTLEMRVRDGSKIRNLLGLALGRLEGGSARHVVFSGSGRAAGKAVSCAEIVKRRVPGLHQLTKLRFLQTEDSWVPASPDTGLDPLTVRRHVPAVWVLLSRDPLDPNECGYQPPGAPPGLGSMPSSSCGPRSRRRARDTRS
Sequence of UniProt P05543 (P05543 whole entry, looked up): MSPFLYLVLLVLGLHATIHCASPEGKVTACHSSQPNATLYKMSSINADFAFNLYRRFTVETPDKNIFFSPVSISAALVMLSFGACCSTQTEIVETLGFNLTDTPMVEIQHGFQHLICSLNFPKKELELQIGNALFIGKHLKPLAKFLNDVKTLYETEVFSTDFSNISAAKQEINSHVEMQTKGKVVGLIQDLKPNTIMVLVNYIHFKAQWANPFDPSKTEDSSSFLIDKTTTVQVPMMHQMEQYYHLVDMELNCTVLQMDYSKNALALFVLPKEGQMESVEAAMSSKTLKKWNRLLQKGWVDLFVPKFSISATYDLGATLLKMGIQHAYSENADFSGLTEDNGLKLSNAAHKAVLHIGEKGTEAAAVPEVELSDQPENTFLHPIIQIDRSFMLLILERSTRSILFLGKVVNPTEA
Sequence of UniProt O14796 (O14796 whole entry, looked up): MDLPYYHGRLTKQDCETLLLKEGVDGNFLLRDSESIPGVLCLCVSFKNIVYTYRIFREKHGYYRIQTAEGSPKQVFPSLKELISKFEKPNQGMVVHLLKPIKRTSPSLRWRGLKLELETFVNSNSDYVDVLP
Sequence of UniProt Q9P2N5 (Q9P2N5 whole entry, looked up): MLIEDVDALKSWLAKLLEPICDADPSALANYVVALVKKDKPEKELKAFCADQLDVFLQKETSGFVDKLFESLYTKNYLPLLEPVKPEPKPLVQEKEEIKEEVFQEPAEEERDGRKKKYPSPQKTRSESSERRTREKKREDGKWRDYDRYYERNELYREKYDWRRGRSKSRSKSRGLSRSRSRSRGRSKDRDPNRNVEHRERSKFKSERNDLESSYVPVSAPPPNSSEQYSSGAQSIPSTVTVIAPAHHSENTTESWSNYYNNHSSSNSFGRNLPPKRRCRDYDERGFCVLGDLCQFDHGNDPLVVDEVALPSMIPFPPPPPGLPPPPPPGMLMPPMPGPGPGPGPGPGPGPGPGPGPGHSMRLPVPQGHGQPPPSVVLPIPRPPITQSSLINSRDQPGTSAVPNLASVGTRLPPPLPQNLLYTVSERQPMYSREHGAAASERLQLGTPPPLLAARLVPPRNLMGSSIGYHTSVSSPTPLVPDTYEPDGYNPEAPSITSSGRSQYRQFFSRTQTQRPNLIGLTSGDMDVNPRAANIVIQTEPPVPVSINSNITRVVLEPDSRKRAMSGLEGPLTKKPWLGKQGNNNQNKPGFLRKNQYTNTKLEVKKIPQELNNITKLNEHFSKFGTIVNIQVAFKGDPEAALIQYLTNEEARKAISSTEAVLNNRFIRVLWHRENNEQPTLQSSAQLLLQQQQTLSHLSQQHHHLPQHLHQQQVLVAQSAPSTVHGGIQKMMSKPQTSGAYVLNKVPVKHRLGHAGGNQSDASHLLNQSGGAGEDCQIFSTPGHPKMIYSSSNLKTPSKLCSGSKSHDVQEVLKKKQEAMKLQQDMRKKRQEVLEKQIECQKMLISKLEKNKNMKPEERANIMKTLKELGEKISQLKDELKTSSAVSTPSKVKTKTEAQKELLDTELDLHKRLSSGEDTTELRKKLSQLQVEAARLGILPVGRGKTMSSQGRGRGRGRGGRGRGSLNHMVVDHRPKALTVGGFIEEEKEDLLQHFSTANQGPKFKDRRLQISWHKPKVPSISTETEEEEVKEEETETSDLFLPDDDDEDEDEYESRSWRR
Sequence of UniProt Q9BY42 (Q9BY42 whole entry, looked up): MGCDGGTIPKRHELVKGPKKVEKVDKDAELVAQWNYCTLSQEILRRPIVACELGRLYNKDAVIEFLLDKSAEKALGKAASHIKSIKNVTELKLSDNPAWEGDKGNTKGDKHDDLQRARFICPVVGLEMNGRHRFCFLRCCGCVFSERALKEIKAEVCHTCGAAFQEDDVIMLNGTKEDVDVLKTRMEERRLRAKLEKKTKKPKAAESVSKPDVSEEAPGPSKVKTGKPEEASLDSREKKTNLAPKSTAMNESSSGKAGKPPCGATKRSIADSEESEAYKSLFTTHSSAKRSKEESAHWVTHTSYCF

| Target | log2 fold change (saracatinib) | log2 fold change (sotrastaurin) | log2 fold change (alvocidib) | log2 fold change (Tubastatin A) | log2 fold change [1] | log2 fold change (defactinib) | log2 fold change (rucaparib) | log2 fold change [2] | log2 fold change (encorafenib) | log2 fold change [3] | log2 fold change [4] | log2 fold change (filanesib) | log2 fold change (zotarolimus) | log2 fold change (idasanutlin) | log2 fold change (alisertib) | log2 fold change [5] | log2 fold change (gefitinib) | log2 fold change [6] | log2 fold change (lapatinib) | log2 fold change (pictilisib) |
| --- | --- | --- | --- | --- | --- | --- | --- | --- | --- | --- | --- | --- | --- | --- | --- | --- | --- | --- | --- | --- |
| SLC12A9 (UniProt Q9BXP2) | 0.102 | 0.016 | -0.094 | -0.09 | -0.016 | -0.043 | -0.073 | -0.068 | -0.017 | -0.01 | -0.022 | -0.093 | 0.091 | 0.044 | -0.106 | 0.049 | -0.151 | 0.023 | 0.075 | -0.121 |
| SFXN5 (UniProt Q8TD22) | 0.106 | -0.014 | -0.098 | -0.053 | 0.019 | 0.017 | -0.043 | -0.038 | -0.053 | 0.045 | -0.104 | -0.007 | 0.025 | -0.172 | 0.027 | -0.019 | -0.013 | 0.035 | 0.017 | 0.061 |
| REEP4 (UniProt Q9H6H4) | 0.047 | -0.068 | 0.034 | 0.018 | -0.122 | 0.008 | 0.086 | -0.014 | -0.013 | -0.01 | -0.039 | -0.072 | -0.034 | 0.033 | -0.07 | -0.32 (active) | -0.032 | -0.031 | 0.121 | -0.175 |
| SH2D1B (UniProt O14796) | -1 (active) | 0.05 | -0.029 | -0.046 | -0.214 | -0.06 | 0.045 | -0.026 | 0.295 | 0.242 | 0.129 | 0.086 | -0.037 | 0.117 | -0.075 | 0.072 | -0.078 | 0.236 | 0.053 | -0.004 |
| RPA1 (UniProt P27694) | -0.007 | -0.016 | -0.031 | 0.039 | 0.012 | -0.076 | 0.027 | -0.01 | 0.076 | -0.021 | 0.053 | -0.006 | 0.018 | -0.042 | 0.027 | 0.049 | -0.001 | -0.133 | 0.006 | -0.088 |
| RDH13 (UniProt Q8NBN7) | -0.084 | 0.027 | -0.097 | -0.063 | -0.062 | -0.043 | 0.029 | 0.016 | 0.014 | -0.016 | 0.056 | -0.135 | 0.072 | -0.019 | -0.005 | -0.064 | 0.018 | 0.084 | 0 | 0.042 |
| SIRT2 (UniProt Q8IXJ6) | 0.031 | 0.136 | -0.023 | -0.015 | -0.038 | -0.015 | -0.033 | 0.181 | 0.014 | 0.025 | 0.083 | -0.02 | -0.029 | 0.016 | 0.036 | -0.012 | 0.069 | 0.017 | 0.065 | 0.168 |
| SHROOM2 (UniProt Q13796) | -0.118 | 0.128 | 0.071 | 0.283 | -0.29 | 0.059 | -0.049 | 0.08 | -0.136 | 0.1 | 0.417 | 0.066 | 0.02 | -0.045 | -0.027 | 0.237 | 0.056 | 0.009 | -0.188 | 0.226 |
| RSF1 (UniProt Q96T23) | 0 | -0.209 | -0.188 | 0.181 | 0.035 | -0.407 (active) | 0.026 | 0.048 | 0.029 | -0.086 | 0.267 | -0.078 | 0.023 | -0.147 | -0.067 | -0.018 | 0.037 | -0.17 | 0.004 | 0.114 |
| RBM27 (UniProt Q9P2N5) | 0.04 | -0.039 | -0.141 | 0.013 | -0.297 (active) | -0.303 (active) | -0.015 | 0.033 | -0.011 | -0.042 | -0.025 | 0.094 | 0.027 | 0.075 | 0.02 | -0.058 | 0.057 | 0.018 | 0.051 | -0.08 |
| RPP25L (UniProt Q8N5L8) | -0.079 | -0.087 | 0.061 | 0.026 | 0.062 | 0.002 | -0.032 | -0.158 | 0.014 | 0.058 | 0.107 | 0.012 | -0.002 | 0.069 | -0.093 | -0.12 | 0.054 | -0.068 | 0.042 | -0.052 |
| RPS18 (UniProt P62269) | -0.022 | 0.039 | 0.2 | 0.105 | 0.071 | 0.21 | 0.152 | 0.041 | 0.008 | 0.04 | -0.157 | 0.118 | 0.012 | 0.046 | -0.015 | -0.021 | -0.013 | -0.109 | 0.065 | -0.107 |
| SERPINA7 (UniProt P05543) | 0.339 | 0.395 | 0.018 | -0.169 | 0.147 | 0.056 | -0.145 | 0.061 | -0.085 | 0.078 | -0.213 | 0.251 | -0.206 | 0.071 | 0.052 | 0.008 | -0.157 | 0.381 | -0.017 | -0.088 |
| RAB8B (UniProt Q92930) | 0.084 | -0.058 | -0.098 | -0.054 | 0.006 | -0.004 | -0.014 | 0.056 | -0.062 | -0.06 | 0.258 | -0.076 | 0.045 | -0.017 | -0.035 | -0.064 | 0.021 | -0.076 | 0.023 | -0.096 |
| RTF2 (UniProt Q9BY42) | -0.021 | -0.007 | -0.01 | 0.099 | 0.083 | -0.151 | 0.027 | -0.142 | 0.058 | -0.045 | -0.021 | 0.09 | 0.03 | 0.066 | 0.024 | 0.036 | 0.049 | 0 | 0.026 | -0.027 |
| RSRC1 (UniProt Q96IZ7) | 0.04 | 0.042 | -0.027 | 0.018 | -0.215 (active) | -0.018 | -0.04 | -0.004 | 0.023 | 0.052 | 0.136 | -0.003 | 0.033 | -0.004 | -0.084 | -0.024 | 0.024 | 0.001 | 0.041 | 0.101 |
